Experiment in all cases: NCI-60 one-dose screen, 48 h (100 = growth as untreated, 0 = no growth, -100 = all killed)
Common to all, as to conditions: 10 µM unless noted

Assay [1] relates to NCI-H23 lung.
The subject of assay [2] is NCI-H226 lung.
In assay [3] the test system is NCI-H322M lung.
Assay [4] has as its system HOP-62 NSCLC.
The subject of assay [5] is NCI-H460 lung.
Assay [6] relates to HOP-92 NSCLC.
For assay [7], the system named is NCI-H522 lung.
In assay [8] the test system is A549/ATCC NSCLC.
The subject of assay [9] is 786-0 renal.
In assay [10] the test system is COLO 205 colon.

This is part of a sample that, as a whole, favours compounds with a hit. Of some 83,000 tested, about 20% had one in any assay.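 Growth was measured after 48 h exposure to one concentration of compound in 96-well plates. Values under 10 count as active.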 Unmarked numbers belong to inactive results. The source made the active and inactive calls.

For the molecule `COc1ccc2[nH]cc(-c3nnc(N)nc3-c3c[nH]c4ncc(Br)cc34)c2c1`, the growth in [1] is 92.2%; in assay [2] it was 73.1%; in assay [3], 81.3%; in assay [4] it was 75.8%; in [5] it was 80.1%; in assay [6], 106%. The growth is 84.2% in assay [7], 98.2% in assay [8], 74.8% in assay [9] and 132% in [10].

`COc1cc(CNC(=O)/C=C/c2ccc3c(c2)OCO3)ccc1OCc1cn(-c2ccc([N+](=O)[O-])cc2)nn1`: the growth in [1] is 88.8%; in assay [2] it was 60.6%; in assay [3], 91.5%; in [4], 77.8%; in assay [5], 94.6%; in [6], 96.7%. Also, the growth was 84.9% in assay [7], 91.6% in assay [8], 90.6% in assay [9] and 118% in assay [10].

As for `Cc1c(C(=O)NNC(=O)c2ccc(Cl)cc2)nnn1-c1ccc(Cl)cc1`, the growth was 106% in assay [1]; 95.3% in assay [2]; 89.7% in [3]; 97.3% in assay [4]; 104% in [5]; 79.1% in assay [6]. Moreover, the growth in assay [7] is 96.9%; in assay [8], 95.2%; in assay [9], 94.2%; in assay [10] it was 97.2%.

As to `COc1ccc(/C=C2\C(=O)Nc3ccc(Cl)cc32)cc1OCc1ccccn1`, the growth is 31.6% in [1]; 15.6% in assay [2]; 56% in [3]; 14.6% in [4]; 26.4% in assay [5]; -12.7% (active) in [6]. Besides, the growth in assay [7] was 81.1%; in assay [8] it was 41%; in assay [9], -18.6% (active); in assay [10], 77.8%.

For the molecule `COc1ccc(C(=O)/C=C/c2cccnc2)cc1S(N)(=O)=O`, the growth in [1] is 22.3%; in assay [2], 77.3%; in assay [3] it was 52%; in assay [4], 27.5%; in assay [5] it was 19.9%; in [6] it was 56.5%. In addition, the growth in assay [7] is -67.8% (active); in [8], 42.7%; in assay [9], 50.4%; in assay [10], 23.9%.

As to `CC(=O)Nc1ccc(-c2nc3cc(-c4ccc(O)cc4)ccc3n2C)cc1`, the growth in assay [1] was 59.2%; in assay [2], 90.1%; in assay [3], 65.4%; in assay [4] it was 83.8%; in [5], 33.8%; in assay [6], 36.4%. Further, the growth in [7] is 1.22% (active); in assay [8] it was 69.7%; in assay [9], 50.3%; in [10], 71.3%.

Consider `O=C(COc1ccc(NC(=O)Nc2ccc(Cl)c(Cl)c2)cc1)N=Nc1c(O)[nH]c2ccc(Cl)cc12`, for which the growth in [1] is -19.5% (active); in [2], -42.8% (active); in assay [3], -5.99% (active); in assay [4], -61.3% (active); in assay [5], 14.1%; in assay [6], -30.5% (active). The growth in assay [7] was -55.8% (active); in [8], -39.1% (active); in [9], -52.5% (active); in assay [10], -54.4% (active).

As to `CN1C(=O)/C(=C/c2ccc(C(=O)Nc3ncc(Cc4ccc(Cl)cc4Cl)s3)cc2)SC1=S`, the growth in [1] is 42.8%; in assay [2] it was 51.8%; in assay [3] it was 47.1%; in [4] it was 59.3%; in assay [5], 46.2%; in [6], 64.4%. Also, the growth was 19.2% in assay [7], 42.7% in [8], 53.3% in assay [9] and 27.6% in [10].

In the case of `COc1ccc(C2=NN(c3ccccc3)C(c3ccc(OC)c(OCc4ccccc4)c3)C2)cc1OC` (stereo not given), the growth in [1] was 99.8%; in [2] it was 85.4%; in [3], 102%; in [4] it was 96.7%; in [5], 105%; in assay [6], 109%. The growth in assay [7] is 78.2%; in assay [8], 101%; in assay [9], 90.9%; in assay [10], 115%.

Take `COc1ccc(C(=O)/C=C/c2cccc(Cl)c2)cc1S(N)(=O)=O`: the growth in assay [1] was -10.4% (active); in [2], 38.3%; in assay [3], 10.7%; in [4] it was -37.4% (active); in assay [5] it was 3.05% (active); in [6] it was 85.8%. Further, the growth in [7] is -50.1% (active); in assay [8], -81.7% (active); in assay [9], -57.3% (active); in assay [10], -65.1% (active).

For `O=C(NNc1nc2cc(F)ccc2n2c(CN3CC4CNCC4C3)ccc12)c1ccncn1` (stereo not given), the growth was 30.7% in assay [1]; 7.23% (active) in [2]; 30.8% in assay [3]; 38.3% in assay [4]; 5.26% (active) in assay [5]; 34.5% in assay [6]. For the same molecule, the growth in assay [7] is 32.1%; in [8], 17.8%; in assay [9] it was -2.41% (active); in assay [10], 10%.

With `CN(C)CCn1c2ccccc2c2nc3ccc([N+](=O)[O-])cc3nc21`, the growth in assay [1] is -9.77% (active); in [2], -21.2% (active); in assay [3], 11.3%; in [4], -19.3% (active); in [5], 4.86% (active); in [6], 28.9%. Besides, the growth in assay [7] was -25.2% (active); in [8], -50% (active); in assay [9], 1.77% (active); in assay [10] it was 3.88% (active).

For the molecule `CC(=O)Oc1ccc(/C=C/C(=O)N[C@@H](Cc2ccccc2)C(O)C(=O)NCc2ccccc2)cc1OC(C)=O` (stereo not given in full), the growth in [1] was 93.3%; in assay [2] it was 102%; in assay [3] it was 83.4%; in assay [4] it was 95.2%; in assay [5], 56%; in [6] it was 90%. Further, the growth in [7] was 17.2%; in [8], 87.7%; in [9] it was 81.6%; in assay [10], 91.1%.

The values are drawn from PubChem BioAssay (NCI).
